# Screening data: PubChem, several laboratories
# Myeloid diff 2: promotes myeloid progenitor differentiation. ER-HoxA9 myeloid progenitors, lysozyme-GFP differentiation, flow cytometry. calls only at 10 µM. 1% of 360,000 active. AID 624256;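 active = normalized GFP-positive differentiation at or above the plate's own cutoff, the solvent-only control mean plus 3 SD; inconclusive = no clear call, values can overlap the other calls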;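 note: cells exposed to compound for four days before flow analysis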
# HGIII-sPLA2 inh: Inhibits HGIII-sPLA2 liposome hydrolysis, primary screen; Q9NZ20; QFRET BODIPY PC-A2 liposome hydrolysis, fluorescence; inhibition, % at 12.2 µM; 0.56% of 370,000 active;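 active = inhibition above mean plus 3 SD of compounds lying within the high and low control bounds, cut at about 19% in these data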
# Cardio protect: myocardial damage modulation in H9c2 cells; H9c2 cardiomyocytes, H2O2 injury protection, ATPLite, 2 h; 0.63% of 360,000 active; AID 588492; protection from H2O2 cell death, % at 20 µM;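 active = compounds giving at least 50% protection of heart cells from peroxide-induced death in the single-dose screen, raw or plate-pattern-corrected value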
# ABHD5-PLIN5 inh: inhibitors of human ABHD5-perilipin-5 interaction; inhibition, % at 4 µM; AID 602281; Split G. princeps luciferase complementation, luminescence, 4 h; 0.78% of 360,000 active;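 active = inhibition above the mean inhibition across every tested compound plus 3 SD, cut at about 22% in these data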
# DAGLB inhibitor: blocks human DAGLB lipase activity; HEK293T DAGLB membrane lysate, EnzChek fluorogenic substrate; AID 504411; 0.059% of 340,000 active; Q8NCG7; inhibition, % at 5.17 µM; in the data active = inhibition above about 34%
# Target sequence (Q8NCG7 whole entry, looked up): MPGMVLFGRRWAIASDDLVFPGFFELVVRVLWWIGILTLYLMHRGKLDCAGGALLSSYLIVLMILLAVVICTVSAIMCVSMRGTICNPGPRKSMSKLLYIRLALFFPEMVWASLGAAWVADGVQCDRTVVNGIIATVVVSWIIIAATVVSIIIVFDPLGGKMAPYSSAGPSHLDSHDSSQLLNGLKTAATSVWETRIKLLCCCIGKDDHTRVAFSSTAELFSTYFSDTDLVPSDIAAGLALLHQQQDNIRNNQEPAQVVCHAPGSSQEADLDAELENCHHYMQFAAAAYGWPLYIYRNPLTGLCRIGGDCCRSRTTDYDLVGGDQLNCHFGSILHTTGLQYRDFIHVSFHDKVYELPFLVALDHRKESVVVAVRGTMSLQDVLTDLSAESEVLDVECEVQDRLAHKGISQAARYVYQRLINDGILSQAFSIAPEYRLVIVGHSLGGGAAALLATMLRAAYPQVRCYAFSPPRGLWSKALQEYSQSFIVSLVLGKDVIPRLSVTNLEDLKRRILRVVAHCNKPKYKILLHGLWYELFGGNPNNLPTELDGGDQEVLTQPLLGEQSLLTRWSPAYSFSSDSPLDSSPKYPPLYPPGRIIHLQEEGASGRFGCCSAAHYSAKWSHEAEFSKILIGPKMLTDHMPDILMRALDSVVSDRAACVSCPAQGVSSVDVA
# Rtt109 Vps75: blocks Candida albicans Rtt109/Vps75 acetyltransferase activity | Q5AAJ8 | purified Rtt109/Vps75, ThioGlo CoA-SH fluorescence, 4 h | inhibition, % at 34.9 µM | 0.16% of 330,000 active | AID 540336;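 active = inhibition of at least 50% in every replicate; inconclusive = best replicate reaches 50% inhibition but some replicates fall short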
# Numbers stand for hits; i = inactive; ? = inconclusive; nt = no result given; + = active, no number. A selection: hits, their analogues and other compounds. The true share with any hit is near 2.9%.
SMILES,Myeloid diff 2,HGIII-sPLA2 inh,Cardio protect,ABHD5-PLIN5 inh,DAGLB inhibitor,Rtt109 Vps75
O=C(CN1CCCCC1)n1c2ccccc2c2ccccc21,i,i,i,i,i,56
COc1ccc2oc(C(=O)OCC(=O)c3ccc4c(c3)OCCO4)c(C)c2c1,+,i,i,i,i,i
Fc1ccccc1/C=N/Nc1nc(N2CCCCC2)nc(N2CCCCC2)n1,i,i,i,i,i,i
COc1ccc(N=Cc2sc(O)c3ccccc23)cc1,i,i,51,i,i,i
Cc1ccc(-c2nn3c(-c4ccco4)nnc3c3ccccc23)cc1S(=O)(=O)NCC1CCCO1 (centres undefined),i,i,54.7,i,i,i
O=C(Cn1c(=O)n(Cc2ccc(F)cc2)c(=O)c2ccccc21)NCC1CCCO1 (centres undefined),i,i,i,i,i,i
O=C(c1ccc(Br)o1)N1CCN(c2ccc3nnc(-c4ccc(F)cc4)n3n2)CC1,i,i,51.9,i,i,i
N#Cc1ccc(-c2csc(NC(=O)C3CC3)n2)cc1,i,i,i,i,i,i
OCC[C@@H]1C[C@@H](O)[C@H](O)[C@]2(OCCc3ccccc32)O1,i,i,i,i,i,i
O=C(NC1CC1)c1cccc(S(=O)(=O)Nc2ccccc2F)c1,i,i,i,i,i,i
NC1=NC2(CCCCC2)N(c2cccc(Cl)c2)C(N)=N1,+,i,i,i,i,i
CC1(C)CC(=O)C(C=Nc2ccc(N)cc2)=C(O)C1,+,i,i,i,i,i
CC(=O)c1ccc(NC(=O)CSc2nc(C3CC3)nc3ccccc23)cc1,i,i,i,i,i,i
CCN(Cc1ccccc1)C(=O)c1[nH]c2ccc(OC)cc2c1C,i,i,i,i,i,i
NC(=O)COc1ccc2oc(=O)cc(-c3cc4ccccc4o3)c2c1,i,i,70.6,i,i,i
O=C(CSc1cc([N+](=O)[O-])cc(S(=O)(=O)Cc2ccccc2)c1)NC1CC1,i,i,i,i,i,i
CCN(CC)c1cc(C)c2cc(NC(=O)c3ccccc3OC)ccc2n1,+,i,i,i,i,i
COc1ccc(C(=O)Nc2cccc3cccnc23)cc1OC,i,i,i,i,i,i
Cc1sc2ncnc(N3CCC(C(=O)Nc4cc(S(C)(=O)=O)ccc4Cl)CC3)c2c1C,i,i,i,i,i,i
COc1cc(OC)c2ccc(=O)oc2c1C(CC(=O)N1CCN(c2ccccc2)CC1)c1ccc2c(c1)OCO2 (centres undefined),i,i,70,i,i,i
O=S(=O)(c1ccc(NC(=S)Nc2ccc(OC(F)F)cc2)cc1)N1CCOCC1,+,i,i,i,i,i
Cc1ccc(-c2nnn(CC(=O)N(CC(=O)NC3CCCCC3)c3cccc(F)c3)n2)o1,nt,i,i,i,i,i
CC(C)OCCCN(C)C1CCN(S(=O)(=O)c2ccc(-c3cc(C(F)(F)F)no3)s2)CC1,+,i,i,i,i,i
C=CC[C@@H]1NN2C(=O)[C@@H](CCCC)[C@@H]3c4cc5ccccc5cc4C=NN3[C@@H]2c2cc3ccccc3cc21,nt,i,nt,nt,nt,nt
CCOC(=O)Cc1csc(NC(=O)Nc2ccc(OC(F)(F)F)cc2)n1,i,i,i,i,i,i
SMILES,Myeloid diff 2,HGIII-sPLA2 inh,Cardio protect,ABHD5-PLIN5 inh,DAGLB inhibitor,Rtt109 Vps75
COc1ccc(Cc2nnc(NC(=O)c3cc(OC)c(OC)c(OC)c3)s2)cc1,i,i,i,i,i,55
CC(=O)Nc1ccc(OCC(=O)NCc2ccccc2)cc1,i,i,i,i,i,52
O=c1cnn(Cc2c(Cl)cccc2Cl)c2ccccc12,+,i,i,i,i,i
Cc1ccc(/C=N/NC(=O)c2cccc(NC(=O)c3ccccc3C)c2)o1,+,i,i,i,i,i
COc1ccccc1CNC(=O)c1ccccc1NS(C)(=O)=O,i,i,i,i,i,i
CN1C/C(=C/c2ccncc2)C(=O)/C(=C/c2ccncc2)C1,i,i,i,i,i,i
CCN(CC)C(=O)CSc1nnc2nnc3cc(OC)ccc3n12,+,i,i,i,nt,nt
O=C(Cn1[nH]c(=O)c2ccccc2c1=O)OCC(=O)N1CCCc2ccccc21,i,i,86,i,i,i
O=C(CN1CCCCC1)Nc1nc(-c2ccc(F)c(F)c2)cs1,i,i,54.7,i,i,i
COc1ccc(CNC(=O)C2(c3ccc(Cl)cc3)CC2)cc1,i,i,i,i,i,55.7
O=C(NC1CCCCC1)c1ccc(-c2ccccc2F)o1,i,i,i,23,i,i
CSCCC(NC(=O)COc1ccccc1)C(=O)OCC(=O)c1ccccc1 (centres undefined),i,i,i,i,i,i
Cc1cc(N2CCN(C)CC2)ccc1NC(=O)c1ccc(-c2ccc(Cl)cc2)o1,+,i,i,i,i,i
CCCNC(=O)c1ccc(CNc2c(N3CCC(C(=O)OCC)CC3)c(=O)c2=O)cc1,i,i,i,i,i,i
COc1cccc2cc(-c3cc(=O)oc4ccc(OCC(C)=O)cc34)oc12,i,i,62.8,i,i,i
O=S(=O)(c1ccccc1)c1cc(O)ccc1O,i,i,i,i,i,i
O=C(/C=C/NNC(=O)c1ccccc1)c1ccc(Br)cc1,i,i,59,i,i,i
Cc1oc(C)c2c(=O)ccc3c(c12)OC(N)=C(C#N)C3c1ccc(F)cc1 (centres undefined),+,i,i,i,i,i
O=C(CCc1nc2ccccc2c(=O)[nH]1)N1CCN(S(=O)(=O)c2cc(Cl)ccc2Cl)CC1,i,i,61,i,i,i
CC(C)CCNC(=O)C1CCCCN1S(=O)(=O)c1ccc(F)cc1 (centres undefined),i,i,i,i,i,i
